The source of these data is PubChem BioAssay (EPA / NIEHS).

In general, AC50 refers to the concentration giving half of the maximal activity seen.

The target of experiment [1] is Estrogen-related receptor gamma (Homo sapiens) (UniProt P62508). Nature of the experiment: ATG_ERRg_TRANS: Attagene TRANS-FACTORIAL HepG2 Assay for human Estrogen-Related Receptor gamma (ERRg) (AID 2282977; active means hit-call score of the fitted dose curve at least 0.9, where 1 is the maximum;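 further: hits increase reporter signal over DMSO so potencies reflect activators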). The note with it: HepG2 Attagene TRANS reporter, ERRg transactivation. The method in brief: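 Transient HepG2 transfectants, 24 h compound exposure, GAL4-UAS reporter mRNA by RT-PCR/6-FAM labelling/capillary electrophoresis; positive direction vs DMSO.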

For experiment [2], the target named is Glucocorticoid receptor (Homo sapiens) (UniProt P04150). The experiment in a line: ATG_GR_TRANS: Attagene TRANS-FACTORIAL HepG2 Assay for human Glucocorticoid Receptor (GR) (AID 2282978; active means hit-call score of the fitted dose curve at least 0.9, where 1 is the maximum;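 further: activators score as hits since higher reporter transcript over DMSO is fitted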). The note with it: HepG2 Attagene TRANS GR reporter, mRNA transcription. In outline: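 HepG2 transient transfection, multiple reporter units, GAL4-UAS under NR-GAL4 chimera control. 24 h treatment. Reporter mRNA by RT-PCR/CE fluorescence, DMSO as negative control.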

Experiment [3] deals with Oxysterols receptor LXR-alpha (Homo sapiens) (UniProt Q13133). Nature of the experiment: ATG_LXRa_TRANS: Attagene TRANS-FACTORIAL HepG2 Assay for human Liver X Receptor alpha (LXRa) (AID 2282980; active means hit-call score of the fitted dose curve at least 0.9, where 1 is the maximum). The note with it: HepG2 Attagene TRANS reporter, LXRa transactivation. In outline: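 HepG2 cells transiently transfected with GAL4-UAS reporter units for chimeric NR-Gal4 proteins, exposed to chemicals for 24 h. Reporter mRNA quantified by RT-PCR and capillary electrophoresis; gain of signal fitted relative to DMSO.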

In experiment [4] the target is Oxysterols receptor LXR-beta (Homo sapiens) (UniProt P55055). The experiment in a line: ATG_LXRb_TRANS: Attagene TRANS-FACTORIAL HepG2 Assay for human Liver X Receptor beta (LXRb) (AID 2282981; active means hit-call score of the fitted dose curve at least 0.9, where 1 is the maximum). The note with it: HepG2 Attagene TRANS GAL4-LXRb reporter, mRNA. In outline: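 HepG2 cells transiently transfected with multiple reporter transcription units carrying chimeric NR-Gal4 proteins acting on GAL4-UAS reporters; compound exposure 24 h. Reporter mRNA quantified by RT-PCR, 6-FAM labelling, HpaI digestion and capillary electrophoresis; gain of signal versus DMSO.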

The target of experiment [5] is Hepatocyte nuclear factor 4-alpha (Homo sapiens) (UniProt P41235). The experiment in a line: ATG_HNF4a_TRANS: Attagene TRANS-FACTORIAL HepG2 Assay for human Hepatocyte Nuclear Factor 4 alpha (HNF4a) (AID 2282982; active means hit-call score of the fitted dose curve at least 0.9, where 1 is the maximum). The note with it: HepG2 HNF4a transactivation reporter, mRNA readout. The method in brief: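 HepG2 cells transiently transfected with multiplexed GAL4-UAS reporter units responsive to chimeric NR-GAL4 proteins; compound exposure 24 h. Reporter mRNA quantified by RT-PCR, 6-FAM labelling, HpaI digestion and capillary electrophoresis; gain of signal versus DMSO baseline.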

Experiment [6] is described as follows: ATG_M_06_TRANS: Attagene TRANS-FACTORIAL HepG2 Assay for M06 Transcription Factor (Internal Marker) (AID 2282983; active means hit-call score of the fitted dose curve at least 0.9, where 1 is the maximum;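 further: reporter transcript level by RT-PCR then capillary electrophoresis fluorescence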). The note with it: HepG2 Attagene TRANS M06 internal marker reporter. In outline: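 HepG2 cells transiently transfected with GAL4-UAS multiple reporter units, dosed 24 h. Reporter RNA reverse-transcribed, PCR-amplified, 6-FAM-labeled, HpaI-digested and quantified by capillary electrophoresis; this internal-marker signal fitted upward relative to DMSO.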

The target in experiment [7] is Nuclear receptor subfamily 4 group A member 2 (Homo sapiens) (UniProt P43354). Nature of the experiment: ATG_NURR1_TRANS: Attagene TRANS-FACTORIAL HepG2 Assay for human Nuclear Receptor Related Protein 1 (NURR1) (AID 2282985; active means hit-call score of the fitted dose curve at least 0.9, where 1 is the maximum). The note with it: HepG2 Attagene TRANS reporter, mRNA readout. The method in brief:
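HepG2 cells transiently transfected with GAL4-UAS reporter units and chimeric NR-Gal4 constructs; chemical exposure 24 h. Reporter mRNA quantified by RT-PCR, fluorescent labelling and capillary electrophoresis; gain of signal fitted relative to DMSO baseline.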

The target in experiment [8] is Transcriptional activator Myb (Homo sapiens) (UniProt P10242). Nature of the experiment: ATG_Myb_CIS: Attagene CIS-FACTORIAL HepG2 Assay for human Myeloblastosis (Myb) Proto-Oncogene Transcription Factor (AID 2282986). The note with it: HepG2 Attagene CIS-FACTORIAL Myb reporter transcription; actives raise or lower the signal. The method in brief:
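Multiplexed cis-reporter system in HepG2: transient transfection, 24 h treatment, mRNA readout by RT-PCR and capillary electrophoresis. Both increases and decreases are scored versus DMSO negative control.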

Experiment [9] has as its target Nuclear respiratory factor 1 (Homo sapiens) (UniProt Q16656). The experiment in a line: ATG_NRF1_CIS: Attagene CIS-FACTORIAL HepG2 Assay for human Nuclear Respiratory Factor 1 (NRF1) Orphan Gene (AID 2282987). The note with it: HepG2 NRF1 cis-element reporter, Attagene multiplex; actives raise or lower the signal. In outline: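 Endogenous factor activity was captured via cis-element-driven reporter transcripts in HepG2 cells. Following 24 h chemical treatment, transcripts were quantified by RT-PCR and capillary electrophoresis.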

Experiment [10] can be described thus: ATG_NFI_CIS: Attagene CIS-FACTORIAL HepG2 Assay for human Nuclear Factor I (NFI) (AID 2282989). The note with it: HepG2 cis-regulatory reporter, NFI response element transcription; actives raise or lower the signal. The method in brief: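 After transient transfection of HepG2 with cis-promoter reporter constructs and 24 h dosing, RNA is reverse-transcribed, amplified, 6-FAM end-labelled and HpaI-digested before capillary analysis. Bidirectional curve fitting against DMSO.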

Experiment [11] has as its target Myc proto-oncogene protein (Homo sapiens) (UniProt P01106). The experiment in a line: ATG_Myc_CIS: Attagene CIS-FACTORIAL HepG2 Assay for human Myelocytomatosis (Myc) Proto-Oncogene Transcription Factor (AID 2282990). The settings on record: HepG2, Attagene cis-reporter transcription factor activity; actives raise or lower the signal. The method in brief:
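HepG2 cells transiently transfected with multiple cis-promoter-driven reporter transcription units, so endogenous TF activity is read. After 24 h compound exposure, reporter mRNA was quantified by RT-PCR, 6-FAM labelling, HpaI digestion and capillary electrophoresis; bidirectional fit versus DMSO.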

The nature of experiment [12]: ATG_NF_kB_CIS: Attagene CIS-FACTORIAL HepG2 Assay for human Nuclear Factor Kappa B (NF-kB) (AID 2282991). The note with it: HepG2 Attagene cis-factorial NF-kB reporter mRNA; actives raise or lower the signal. The method in brief:
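After 24 h compound incubation, transfected HepG2 cells yield total RNA; reporter cDNA is PCR-amplified, end-labelled with 6-FAM, HpaI-digested and analysed on a genetic analyser. Endogenous factor activity, DMSO-referenced bidirectional fit.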

Experiment [13] is described as follows: ATG_NRF2_ARE_CIS: Attagene CIS-FACTORIAL HepG2 Assay for human Nuclear Factor Erythroid 2 Related Factor 2 (NFR2) response to Antioxidant Response Elements (ARE) (AID 2282992). The note with it: HepG2 Attagene ARE/NRF2 reporter, transcription factor activity; actives raise or lower the signal. The method in brief: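 Cis-factorial assay: transfected HepG2 reporter library, 24 h dosing, mRNA readout via RT-PCR/CE; DMSO-referenced bidirectional analysis.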

The nature of experiment [14]: ATG_Oct_MLP_CIS: Attagene CIS-FACTORIAL HepG2 Assay for human Octamer-Binding Transcription Factor (Oct) (AID 2282993). The note with it: HepG2 Attagene cis-factorial Oct reporter, mRNA; actives raise or lower the signal. The method in brief:
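Cells of the HepG2 line express promoter-controlled reporter sequences whose mRNA levels, after 24 h treatment, are measured by RT-PCR and capillary electrophoresis. Increases and decreases are scored relative to DMSO.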

Experiment [15] deals with Cellular tumor antigen p53 (Homo sapiens) (UniProt P04637). The experiment in a line: ATG_p53_CIS: Attagene CIS-FACTORIAL HepG2 Assay for human p53 Transcription Factor (AID 2282994). The note with it: HepG2 p53 cis-element reporter, Attagene mRNA; actives raise or lower the signal. In outline: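 Using HepG2 hepatoma cells carrying cis-acting multiplexed reporters, mRNA induction is detected after a 24 h exposure. Gain- and loss-of-signal responses are fitted relative to DMSO-treated cells.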

Experiment [16] can be described thus: BSK_3C_TissueFactor: BioMAP Diversity Plus: 3C Assay for Tissue Factor Biomarker Activity (AID 2282997). The settings on record: BioMAP 3C HUVEC, tissue factor biomarker readout; actives raise or lower the signal. In outline: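 HUVEC were treated 24 h, then surface tissue factor measured by ELISA and fitted bidirectionally against DMSO. Parallel SRB total-protein staining assessed overt cytotoxicity at the same time point.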

Experiment [17] in a line: BSK_3C_uPAR: BioMAP Diversity Plus: 3C Assay for Urokinase-type plasminogen activator receptor (uPAR) Biomarker Activity (AID 2282998). The note with it: BioMAP 3C HUVEC, uPAR biomarker ELISA; actives raise or lower the signal. The method in brief:
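Endothelial primary cells of human umbilical vein origin received test chemical; 24 h later uPAR was assayed by ELISA. Fitting was bidirectional, DMSO as negative control.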
On the technique in general: An ELISA detects its analyte on a solid surface through an enzyme-linked reagent.

Experiment [18] in a line: BSK_3C_VCAM1: BioMAP Diversity Plus: 3C Assay for Vascular cell adhesion molecule 1 (VCAM1) Biomarker Activity (AID 2282999). The settings on record: BioMAP 3C HUVEC, VCAM1 ELISA, cytokine-stimulated; actives raise or lower the signal. In outline: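 Human umbilical vein endothelial cells were dosed with compound for 24 h, after which cell-surface VCAM-1 was quantified by ELISA. Bidirectional curve fitting used DMSO as negative control and activity baseline.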

Experiment [19] concerns the target Bile acid receptor (Homo sapiens) (UniProt Q96RI1). The experiment in a line: ATG_FXR_TRANS: Attagene TRANS-FACTORIAL HepG2 Assay for Farnesoid X Receptor (FXR) (AID 2282979; active means hit-call score of the fitted dose curve at least 0.9, where 1 is the maximum;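 further: hits raise reporter mRNA above DMSO so AC50 marks FXR activation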). The note with it: HepG2 Attagene TRANS FXR-GAL4 reporter transcription. In outline:
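HepG2 cells were transiently transfected with GAL4-UAS reporters driven by chimeric NR-Gal4 proteins and dosed for 24 h. Reporter mRNA was quantified by RT-PCR, fluorescent labelling, HpaI digestion and capillary electrophoresis, with gain of signal scored versus DMSO.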

A short description of experiment [20]: ATG_M_32_TRANS: Attagene TRANS-FACTORIAL HepG2 Assay for M32 Transcription Factor (Internal Marker) (AID 2282984; active means hit-call score of the fitted dose curve at least 0.9, where 1 is the maximum;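 further: transcript level of a background control reporter unit measured by RT-PCR and capillary electrophoresis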). The note with it: HepG2 Attagene TRANS M32 internal marker reporter. The method in brief:
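HepG2 cells transiently transfected with multiple GAL4-UAS reporter transcription units, dosed for 24 hours; reporter mRNA quantified by RT-PCR, 6-FAM primer extension, HpaI digestion and capillary electrophoresis. Gain-of-signal fitted versus DMSO baseline; internal background-control marker.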

Results filed as inconclusive are left out. Calls of active or inactive are those of the source. How the source made its calls, unless noted: active means hit-call score of the fitted dose curve at least 0.9, where 1 is the maximum; inactive means score below 0.9.

Sequence of Nuclear respiratory factor 1 (Homo sapiens) (Q16656 whole entry, looked up): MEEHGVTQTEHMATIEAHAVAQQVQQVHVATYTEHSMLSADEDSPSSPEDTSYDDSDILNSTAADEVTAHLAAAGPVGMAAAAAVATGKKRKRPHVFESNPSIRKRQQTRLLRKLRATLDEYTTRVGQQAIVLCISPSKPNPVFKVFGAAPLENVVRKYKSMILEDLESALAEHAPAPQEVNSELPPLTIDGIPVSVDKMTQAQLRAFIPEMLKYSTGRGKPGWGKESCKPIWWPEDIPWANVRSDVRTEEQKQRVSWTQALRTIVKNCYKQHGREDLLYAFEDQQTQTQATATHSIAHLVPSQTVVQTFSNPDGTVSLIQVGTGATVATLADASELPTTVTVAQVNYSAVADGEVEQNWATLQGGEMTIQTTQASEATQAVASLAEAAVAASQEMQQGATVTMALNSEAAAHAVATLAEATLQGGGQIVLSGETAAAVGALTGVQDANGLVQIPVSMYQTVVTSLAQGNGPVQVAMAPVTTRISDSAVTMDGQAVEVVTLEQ
Sequence of Hepatocyte nuclear factor 4-alpha (Homo sapiens) (P41235 whole entry, looked up, the tested form may be a part): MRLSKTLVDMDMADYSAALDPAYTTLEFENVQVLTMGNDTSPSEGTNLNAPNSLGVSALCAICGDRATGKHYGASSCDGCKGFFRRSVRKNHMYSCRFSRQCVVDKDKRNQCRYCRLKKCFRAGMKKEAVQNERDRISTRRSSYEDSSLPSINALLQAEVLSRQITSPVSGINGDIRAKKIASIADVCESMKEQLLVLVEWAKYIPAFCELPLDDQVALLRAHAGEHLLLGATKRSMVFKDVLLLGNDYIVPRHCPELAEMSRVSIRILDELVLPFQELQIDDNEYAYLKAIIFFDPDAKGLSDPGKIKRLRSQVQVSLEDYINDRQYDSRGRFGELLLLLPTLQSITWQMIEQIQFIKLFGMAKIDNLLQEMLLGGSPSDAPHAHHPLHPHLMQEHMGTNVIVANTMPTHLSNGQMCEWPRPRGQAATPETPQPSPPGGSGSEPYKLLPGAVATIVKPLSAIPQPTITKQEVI
Sequence of Transcriptional activator Myb (Homo sapiens) (P10242 whole entry, looked up): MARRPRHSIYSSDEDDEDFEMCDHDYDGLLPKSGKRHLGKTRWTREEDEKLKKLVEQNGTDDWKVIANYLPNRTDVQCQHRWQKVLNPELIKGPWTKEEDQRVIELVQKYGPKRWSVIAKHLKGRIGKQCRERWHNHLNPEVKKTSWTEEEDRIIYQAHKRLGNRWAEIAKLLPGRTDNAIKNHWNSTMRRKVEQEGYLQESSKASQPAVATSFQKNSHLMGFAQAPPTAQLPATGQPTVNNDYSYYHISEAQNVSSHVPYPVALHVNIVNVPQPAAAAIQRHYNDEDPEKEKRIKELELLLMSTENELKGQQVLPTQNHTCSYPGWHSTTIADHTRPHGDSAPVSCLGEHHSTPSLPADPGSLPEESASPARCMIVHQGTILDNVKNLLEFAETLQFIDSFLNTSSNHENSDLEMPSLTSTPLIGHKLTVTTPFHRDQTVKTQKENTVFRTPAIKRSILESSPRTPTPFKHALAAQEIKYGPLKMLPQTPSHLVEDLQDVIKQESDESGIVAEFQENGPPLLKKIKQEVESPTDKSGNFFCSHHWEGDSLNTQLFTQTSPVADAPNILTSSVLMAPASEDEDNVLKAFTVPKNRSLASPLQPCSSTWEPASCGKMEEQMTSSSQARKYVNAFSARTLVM
Sequence of Oxysterols receptor LXR-beta (Homo sapiens) (P55055 whole entry, looked up, the tested form may be a part): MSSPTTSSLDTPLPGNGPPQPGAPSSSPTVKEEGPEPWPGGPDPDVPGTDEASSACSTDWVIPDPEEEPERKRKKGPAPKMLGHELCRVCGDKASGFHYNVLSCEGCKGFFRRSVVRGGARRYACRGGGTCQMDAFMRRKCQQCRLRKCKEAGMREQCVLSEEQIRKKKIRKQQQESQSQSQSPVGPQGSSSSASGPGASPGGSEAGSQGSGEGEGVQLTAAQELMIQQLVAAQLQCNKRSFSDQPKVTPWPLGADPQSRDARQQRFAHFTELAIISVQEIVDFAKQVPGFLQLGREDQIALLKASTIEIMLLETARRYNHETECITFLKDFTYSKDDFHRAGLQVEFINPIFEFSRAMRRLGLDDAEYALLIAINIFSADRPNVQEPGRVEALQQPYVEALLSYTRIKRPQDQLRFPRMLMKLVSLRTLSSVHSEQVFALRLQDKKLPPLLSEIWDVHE
Sequence of Oxysterols receptor LXR-alpha (Homo sapiens) (Q13133 whole entry, looked up, the tested form may be a part): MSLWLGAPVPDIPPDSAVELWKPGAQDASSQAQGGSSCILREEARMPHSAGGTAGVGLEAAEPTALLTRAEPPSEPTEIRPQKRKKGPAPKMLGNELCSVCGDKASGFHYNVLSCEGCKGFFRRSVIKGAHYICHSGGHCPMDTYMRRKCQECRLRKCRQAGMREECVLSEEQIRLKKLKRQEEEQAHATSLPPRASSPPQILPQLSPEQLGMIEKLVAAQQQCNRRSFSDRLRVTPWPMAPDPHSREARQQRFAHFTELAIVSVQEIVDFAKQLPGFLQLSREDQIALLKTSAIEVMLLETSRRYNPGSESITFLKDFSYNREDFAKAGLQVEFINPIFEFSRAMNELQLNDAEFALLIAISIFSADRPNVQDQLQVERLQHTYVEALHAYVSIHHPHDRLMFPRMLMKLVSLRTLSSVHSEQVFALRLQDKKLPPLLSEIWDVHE
Sequence of Glucocorticoid receptor (Homo sapiens) (P04150 whole entry, looked up, the tested form may be a part): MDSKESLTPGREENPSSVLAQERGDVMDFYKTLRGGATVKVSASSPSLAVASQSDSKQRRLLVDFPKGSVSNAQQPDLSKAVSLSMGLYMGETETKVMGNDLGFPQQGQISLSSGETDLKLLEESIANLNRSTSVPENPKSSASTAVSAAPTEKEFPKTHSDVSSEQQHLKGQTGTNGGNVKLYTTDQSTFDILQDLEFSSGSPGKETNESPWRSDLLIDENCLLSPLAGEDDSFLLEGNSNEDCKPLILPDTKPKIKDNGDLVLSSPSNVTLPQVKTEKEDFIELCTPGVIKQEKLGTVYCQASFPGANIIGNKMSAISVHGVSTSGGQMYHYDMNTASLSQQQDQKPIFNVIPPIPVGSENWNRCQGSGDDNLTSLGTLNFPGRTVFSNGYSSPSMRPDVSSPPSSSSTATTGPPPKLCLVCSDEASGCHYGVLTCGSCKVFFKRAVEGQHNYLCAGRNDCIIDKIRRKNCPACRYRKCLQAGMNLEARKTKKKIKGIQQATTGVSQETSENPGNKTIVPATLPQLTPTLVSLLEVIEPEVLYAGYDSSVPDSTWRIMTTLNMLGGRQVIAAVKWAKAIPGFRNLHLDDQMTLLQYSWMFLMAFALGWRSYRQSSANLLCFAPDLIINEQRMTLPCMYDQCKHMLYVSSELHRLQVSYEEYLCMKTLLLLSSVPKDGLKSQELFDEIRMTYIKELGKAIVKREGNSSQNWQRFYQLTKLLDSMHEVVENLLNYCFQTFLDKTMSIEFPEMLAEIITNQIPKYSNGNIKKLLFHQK
Sequence of Myc proto-oncogene protein (Homo sapiens) (P01106 whole entry, looked up): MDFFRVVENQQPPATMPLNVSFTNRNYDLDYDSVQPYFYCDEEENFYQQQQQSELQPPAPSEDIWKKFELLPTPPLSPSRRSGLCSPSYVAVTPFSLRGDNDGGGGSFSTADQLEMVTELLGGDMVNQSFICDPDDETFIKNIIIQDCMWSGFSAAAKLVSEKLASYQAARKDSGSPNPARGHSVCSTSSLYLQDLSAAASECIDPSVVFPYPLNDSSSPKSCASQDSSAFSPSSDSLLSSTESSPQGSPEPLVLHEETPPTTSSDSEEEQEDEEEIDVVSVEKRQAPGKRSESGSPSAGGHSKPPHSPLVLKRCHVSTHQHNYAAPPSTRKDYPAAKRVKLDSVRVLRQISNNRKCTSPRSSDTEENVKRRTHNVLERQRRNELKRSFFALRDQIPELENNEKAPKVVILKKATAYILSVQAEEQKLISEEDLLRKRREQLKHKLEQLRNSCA
Sequence of Bile acid receptor (Homo sapiens) (Q96RI1 whole entry, looked up, the tested form may be a part): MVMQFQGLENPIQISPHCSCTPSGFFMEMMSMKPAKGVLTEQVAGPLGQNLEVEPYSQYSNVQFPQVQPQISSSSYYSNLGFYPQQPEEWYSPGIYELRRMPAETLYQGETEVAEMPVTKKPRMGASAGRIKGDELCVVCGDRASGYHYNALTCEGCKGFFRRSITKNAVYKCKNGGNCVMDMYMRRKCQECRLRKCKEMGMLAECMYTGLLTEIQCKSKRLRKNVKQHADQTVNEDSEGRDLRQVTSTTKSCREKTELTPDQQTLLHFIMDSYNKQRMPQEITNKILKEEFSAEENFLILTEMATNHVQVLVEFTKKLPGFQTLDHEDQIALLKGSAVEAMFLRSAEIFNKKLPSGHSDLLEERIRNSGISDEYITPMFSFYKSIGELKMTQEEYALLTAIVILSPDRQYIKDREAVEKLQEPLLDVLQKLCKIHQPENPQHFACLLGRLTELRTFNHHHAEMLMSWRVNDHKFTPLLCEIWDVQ
Sequence of Nuclear receptor subfamily 4 group A member 2 (Homo sapiens) (P43354 whole entry, looked up, the tested form may be a part): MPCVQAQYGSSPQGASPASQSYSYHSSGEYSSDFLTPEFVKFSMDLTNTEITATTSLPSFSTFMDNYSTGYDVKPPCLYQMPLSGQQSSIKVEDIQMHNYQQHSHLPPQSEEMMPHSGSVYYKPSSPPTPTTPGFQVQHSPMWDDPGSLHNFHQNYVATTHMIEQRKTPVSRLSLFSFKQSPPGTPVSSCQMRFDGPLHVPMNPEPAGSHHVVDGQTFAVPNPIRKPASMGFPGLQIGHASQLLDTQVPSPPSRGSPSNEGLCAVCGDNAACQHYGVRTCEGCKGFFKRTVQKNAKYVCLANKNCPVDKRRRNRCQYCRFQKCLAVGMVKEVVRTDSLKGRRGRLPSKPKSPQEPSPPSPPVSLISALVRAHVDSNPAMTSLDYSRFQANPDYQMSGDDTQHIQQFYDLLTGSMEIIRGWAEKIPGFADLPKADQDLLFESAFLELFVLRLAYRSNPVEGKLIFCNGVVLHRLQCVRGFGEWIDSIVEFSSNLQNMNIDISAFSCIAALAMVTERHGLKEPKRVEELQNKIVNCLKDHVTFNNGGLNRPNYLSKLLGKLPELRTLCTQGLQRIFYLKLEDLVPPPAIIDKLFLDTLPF

Take `O=C(O)C(F)(F)C(F)(F)C(F)(F)OC(F)(F)F`: the outcome in experiment [1], in [2], in experiment [3], in [4], in experiment [5] and in experiment [6] was inactive. Also, the outcome in experiment [7], in [8], in [9], in [10], in experiment [11] and in experiment [12] was inactive. For the same compound, the compound was classed as inactive in experiment [13], in [14], in [15], in [16], in experiment [17] and in experiment [18].

With `CCOCN(C(=O)CS(=O)(=O)O)c1c(C)cccc1CC`, the call in experiment [2], in [19], in experiment [3], in [4], in experiment [5] and in experiment [6] was inactive. The outcome in [20], in [7], in experiment [8], in [9], in experiment [10] and in experiment [11] was inactive. Moreover, the outcome in experiment [12], in experiment [13] and in experiment [14] was inactive.

Turning to `CCOC(=O)CC(=O)C(F)(F)C(F)(F)F`, the outcome in [1], in experiment [2], in experiment [19], in [3], in experiment [4] and in experiment [5] was inactive. Also, the result in [7], in experiment [8], in experiment [9], in experiment [10], in [11] and in [12] was inactive. The result in experiment [13], in [16], in experiment [17] and in [18] was inactive.

Consider `CCCCCCCCCCCCC[N+](C)(C)Cc1ccccc1`, for which the compound was called inactive in [2], in [19], in experiment [3], in experiment [4], in experiment [6] and in experiment [20]. In addition, the result in experiment [8], in experiment [9], in [10], in experiment [11], in [12] and in experiment [14] was inactive. Moreover, in experiment [15], the outcome was inactive. Further, in experiment [13], the AC50 was 4.37 µM (active).
